Measurements taken from PubChem BioAssay (EPA / NIEHS).
Where “and” joins values, the source holds several entries; their conditions need not be identical. Equal entries are not always repeated. A structure can be active in one record and inactive in another. Calls of active or inactive are those of the source. The calls were made as follows: active = hit-call score of the fitted dose curve at least 0.9, where 1 is the maximum; inactive = score below 0.9.

Columns and labels:
[1] = read-out: TIMP metallopeptidase inhibitor 1 (TIMP1), TIMP1 (gene 7076); assay: BSK_hDFCGF_TIMP1: BioMAP Diversity Plus: hDFCGF Assay for TIMP metallopeptidase inhibitor 1 (TIMP1) Biomarker Activity (AID 2283062); details: primary human foreskin fibroblasts; actives raise or lower the signal
In short: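 ELISA readout of TIMP-1 from human dermal foreskin fibroblast cultures 24 h post-dosing. Curves were fitted in both directions against DMSO baseline, with SRB total-protein staining in parallel cultures as a cytotoxicity check.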

[2] = read-out: Monokine induced gamma interferon (MIG), CXCL9 (gene 4283); assay: BSK_hDFCGF_MIG: BioMAP Diversity Plus: hDFCGF Assay for Monokine induced gamma interferon (MIG) Biomarker Activity (AID 2283063); details: primary human foreskin fibroblasts; actives raise or lower the signal
In short: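 Fibroblasts (human foreskin, primary) dosed, 24 h, MIG by ELISA; fit bidirectional vs DMSO.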

[3] = read-out: Matrix Metallopeptidase 1 (MMP1), MMP1 (gene 4312); assay: BSK_hDFCGF_MMP1: BioMAP Diversity Plus: hDFCGF Assay for Matrix Metallopeptidase 1 (MMP1) Biomarker Activity (AID 2283064); details: primary human foreskin fibroblasts; actives raise or lower the signal
In short: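 Primary human foreskin fibroblasts in the hDFCGF system were dosed with test chemical, and MMP1 was measured by ELISA 24 h later. Values come from bidirectional curve fitting against the DMSO baseline.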

[4] = read-out: Plasminogen activator inhibitor-1 (PAI1), SERPINE1 (gene 5054); assay: BSK_hDFCGF_PAI1: BioMAP Diversity Plus: hDFCGF Assay for Plasminogen activator inhibitor-1 (PAI1) Biomarker Activity (AID 2283066); details: primary human foreskin fibroblasts; actives raise or lower the signal
In short: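 Human foreskin fibroblast primary cells, 24 h chemical exposure; PAI-1 measured by ELISA. Bidirectional fitting relative to DMSO; parallel cultures stained with SRB for total protein to flag overt cytotoxicity.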

[5] = read-out: Intercellular Adhesion Molecule 1 (ICAM1), ICAM1 (gene 3383); assay: BSK_KF3CT_ICAM1: BioMAP Diversity Plus: KF3CT Assay for Intercellular Adhesion Molecule 1 (ICAM1) Biomarker Activity (AID 2283067); details: primary human keratinocytes with fibroblasts; actives raise or lower the signal
In short: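 ELISA readout of ICAM-1; KF3CT human skin co-culture (keratinocytes + foreskin fibroblasts), 24 h post-dose; gain/loss fit vs DMSO baseline.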

[6] = read-out: Interferon-gamma inducible Protein 10 (IP10), CXCL10 (gene 3627); assay: BSK_KF3CT_IP10: BioMAP Diversity Plus: KF3CT Assay for Interferon-gamma inducible Protein 10 (IP10) Biomarker Activity (AID 2283068); details: primary human keratinocytes with fibroblasts; actives raise or lower the signal
In short: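 Signal is secreted/surface IP-10 by ELISA in a human primary skin co-culture of keratinocytes and foreskin fibroblasts, taken 24 h post-dosing; DMSO served as negative control.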

[7] = BSK_KF3CT_SRB: Viability Assessment in the BioMAP Diversity Plus: KF3CT Assay (AID 2283069); details: primary human keratinocytes with fibroblasts;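 also: total protein by sulforhodamine B staining as a cytotoxicity measure; read 24 h after compound addition; fitted for both signal gain and loss against DMSO baseline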
In short: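 Human primary keratinocyte plus foreskin fibroblast co-culture exposed to chemicals for 24 h. Total protein measured by 0.1% sulforhodamine B staining after 10% TCA fixation, read at 560 nm; bidirectional fitting versus DMSO baseline.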

[8] = read-out: Matrix Metallopeptidase 9 (MMP9), MMP9 (gene 4318); assay: BSK_KF3CT_MMP9: BioMAP Diversity Plus: KF3CT Assay for Matrix Metallopeptidase 9 (MMP9) Biomarker Activity (AID 2283074); details: primary human keratinocytes with fibroblasts; actives raise or lower the signal;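 as to AC50: MMP9 protein level quantified by ELISA in the co-culture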
In short: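 Keratinocyte plus foreskin fibroblast human primary skin co-culture was dosed with chemical and MMP-9 was quantified by ELISA 24 h later. Bidirectional curve fitting used DMSO as negative control and activity baseline.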

CD40, CD40 (gene 958) [9] = assay: BSK_LPS_CD40: BioMAP Diversity Plus: LPS Assay for CD40 Biomarker Activity (AID 2283076); details: primary human HUVEC with PBMC; actives raise or lower the signal
In short: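 ELISA readout of CD40 in HUVEC/PBMC co-culture (BSK_LPS system), 24 h post-dosing; bidirectional curve fit, DMSO baseline; parallel SRB total-protein staining for cytotoxicity.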

[10] = read-out: E-selectin (Homo sapiens) (UniProt P16581); assay: BSK_LPS_Eselectin: BioMAP Diversity Plus: LPS Assay for Eselectin Biomarker Activity (AID 2283077); details: primary human HUVEC with PBMC; actives raise or lower the signal
In short: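 ELISA readout of E-selectin, 24 h post-dose, HUVEC + PBMC co-culture (LPS system). Gain or loss of signal vs DMSO baseline, bidirectional fit.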

[11] = BSK_LPS_SRB: Viability Assessment in the BioMAP Diversity Plus: LPS Assay (AID 2283079); details: primary human HUVEC with PBMC;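 also: total protein by sulforhodamine B absorbance as a cytotoxicity measure; measured one day after compound addition; fitted in both directions against DMSO so loss or gain of signal counts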
In short: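 HUVEC + PBMC co-culture, LPS-stimulated; compound 24 h. 10% TCA fix, 0.1% SRB stain, A560. Bidirectional fit vs DMSO.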

[12] = read-out: Macrophage colony-stimulating factor (MCSF), CSF1 (gene 1435); assay: BSK_LPS_MCSF: BioMAP Diversity Plus: LPS Assay for Macrophage colony-stimulating factor (MCSF) Biomarker Activity (AID 2283083); details: primary human HUVEC with PBMC; actives raise or lower the signal
In short: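 HUVEC + PBMC co-culture (human primary), 24 h post-dose; M-CSF by ELISA; gain/loss of signal fitted bidirectionally vs DMSO baseline.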

[13] = read-out: Tissue Factor, F3 (gene 2152); assay: BSK_LPS_TissueFactor: BioMAP Diversity Plus: LPS Assay for Tissue Factor Biomarker Activity (AID 2283084); details: primary human HUVEC with PBMC; actives raise or lower the signal
In short: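 HUVEC/PBMC co-culture, LPS-activated; CD142 ELISA read 24 h post-dose; bidirectional curve fit vs DMSO negative control.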

[14] = read-out: Tumor necrosis factor (Homo sapiens) (UniProt P01375); assay: BSK_LPS_TNFa: BioMAP Diversity Plus: LPS Assay for Tumour Necrosis Factor alpha (TNFa) Biomarker Activity (AID 2283085); details: primary human HUVEC with PBMC; actives raise or lower the signal;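 as to AC50: TNFa protein level quantified by ELISA in the co-culture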
In short: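 Human umbilical vein endothelial cells co-cultured with PBMC and stimulated with LPS. TNFa was measured by ELISA 24 h after chemical dosing, fitted bidirectionally relative to DMSO.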

[15] = read-out: Vascular cell adhesion molecule 1 (VCAM1), VCAM1 (gene 7412); assay: BSK_LPS_VCAM1: BioMAP Diversity Plus: LPS Assay for Vascular cell adhesion molecule 1 (VCAM1) Biomarker Activity (AID 2283086); details: primary human HUVEC with PBMC; actives raise or lower the signal
In short: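 Human umbilical vein endothelial cells co-cultured with PBMC and stimulated with LPS; VCAM-1 measured by ELISA 24 h after dosing. Bidirectional curve fitting against DMSO baseline; cytotoxicity tracked in parallel by SRB total-protein staining.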

CD40, CD40 (gene 958) [16] = assay: BSK_SAg_CD40: BioMAP Diversity Plus: SAg Assay for CD40 Biomarker Activity (AID 2283088); details: primary human HUVEC with PBMC; actives raise or lower the signal
In short: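 HUVEC/PBMC co-culture, 24 h post-dose; CD40 by ELISA, fluorescence intensity; bidirectional fit vs DMSO negative control.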

[17] = BSK_SAg_PBMCCytotoxicity: PBMC Cytotoxicity Assessment in the BioMAP Diversity Plus: SAg Assay (AID 2283093); details: primary human HUVEC with PBMC;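 also: PBMC viability measured as Alamar Blue reduction fluorescence at 546/580 nm; fitted both ways against DMSO so a hit may be loss or gain of signal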;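 as to AC50: PBMC superantigen activated with SEB plus TSST-1 one hour after compound addition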
In short: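 Human umbilical vein endothelial cells co-cultured with PBMC; PBMC (75,000/well) pre-treated with compound 1 h, then activated with SEB and TSST-1 (20 ng/mL final each) for 90 h. Alamar Blue added 6 h, fluorescence 546/580 nm; bidirectional fit versus DMSO.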

[18] = BSK_SAg_SRB: Viability Assessment in the BioMAP Diversity Plus: SAg Assay (AID 2283096); details: primary human HUVEC with PBMC;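 also: cells read one day after compound addition; hits may be either gain or loss of signal compared with DMSO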
In short: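 Endothelial/PBMC primary human co-culture; compound 24 h; fix 10% TCA, stain 0.1% SRB, A560; protein content as cytotoxicity proxy; bidirectional curve fit, DMSO = baseline.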

[19] = read-out: Interleukin 6 (IL6), IL6 (gene 3569); assay: BSK_BT_xIL6: BioMAP Diversity Plus: BT Assay for Interleukin 6 (IL6) Biomarker Activity (AID 2284228); details: primary human B cells with PBMC
In short: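 Readout: secreted IL-6 via Luminex xMAP multiplex, 24 h post-dosing. System: primary human B cells co-cultured with PBMC. Signal change scored relative to DMSO vehicle, positive fitting direction.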

[20] = read-out: Interleukin 17A (IL17A), IL17A (gene 3605); assay: BSK_BT_xIL17A: BioMAP Diversity Plus: BT Assay for Interleukin 17A (IL17A) Biomarker Activity (AID 2284229); details: primary human B cells with PBMC
In short: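 Luminex xMAP readout of secreted IL-17A; human B cell + PBMC co-culture; 24 h post-dose; positive-direction fit vs DMSO negative control.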

Measured: AC50

Chain of Tumor necrosis factor (Homo sapiens) (P01375 whole entry, looked up): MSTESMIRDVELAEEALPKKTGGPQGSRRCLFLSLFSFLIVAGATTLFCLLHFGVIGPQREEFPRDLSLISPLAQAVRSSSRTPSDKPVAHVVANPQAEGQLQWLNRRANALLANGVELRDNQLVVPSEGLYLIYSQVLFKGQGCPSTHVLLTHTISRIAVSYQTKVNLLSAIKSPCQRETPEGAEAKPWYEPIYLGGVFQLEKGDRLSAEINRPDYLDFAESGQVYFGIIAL
Chain of E-selectin (Homo sapiens) (P16581 whole entry, looked up): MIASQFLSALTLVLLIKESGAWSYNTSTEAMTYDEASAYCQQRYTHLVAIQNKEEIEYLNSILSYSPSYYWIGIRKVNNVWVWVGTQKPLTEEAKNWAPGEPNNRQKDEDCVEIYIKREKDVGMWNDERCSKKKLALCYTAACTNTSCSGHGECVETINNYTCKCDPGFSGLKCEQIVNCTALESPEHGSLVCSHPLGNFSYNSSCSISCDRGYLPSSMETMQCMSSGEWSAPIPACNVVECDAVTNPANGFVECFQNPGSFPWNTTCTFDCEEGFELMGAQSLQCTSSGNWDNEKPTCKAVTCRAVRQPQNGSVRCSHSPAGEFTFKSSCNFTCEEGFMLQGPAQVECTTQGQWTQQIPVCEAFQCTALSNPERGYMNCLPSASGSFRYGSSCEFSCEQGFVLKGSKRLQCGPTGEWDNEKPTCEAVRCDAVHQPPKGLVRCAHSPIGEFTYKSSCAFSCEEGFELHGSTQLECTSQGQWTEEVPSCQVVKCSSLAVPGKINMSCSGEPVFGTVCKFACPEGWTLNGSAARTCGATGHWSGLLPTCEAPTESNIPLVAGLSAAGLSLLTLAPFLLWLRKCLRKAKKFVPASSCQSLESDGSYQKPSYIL

O=C1C=CC(=O)C=C1
active: [1] 20 µM and 13.2 µM | [2] 11.2 µM and 28.8 µM | [3] 32.2 µM and 26.5 µM | [4] 20 µM and 19.2 µM | [5] 24.5 µM and 21.7 µM | [6] 27.8 µM and 24.1 µM | [8] 20 µM and 11.6 µM | CD40, CD40 (gene 958) [9] 12.3 µM and 20 µM | [10] 26.4 µM and 30.4 µM | [12] 20 µM and 28.7 µM | [14] 31.7 µM and 18.7 µM | [15] 20 µM | CD40, CD40 (gene 958) [16] 29 µM and 27.7 µM | [17] 9.09 µM and 7.38 µM | [19] 11.3 µM and 25.7 µM | [20] 13.6 µM and 20 µM
inactive: [7] | [11] | [13] | [18]

O=[N+]([O-])O
not listed: [19] | [20]
inactive: all other assays above

CNC(=O)Oc1cc(C)c(SC)c(C)c1
active: CD40, CD40 (gene 958) [9] 20 µM | [15] 20 µM | CD40, CD40 (gene 958) [16] 16.7 µM | [19] 8.6 µM | [20] 11.5 µM
inactive: all other assays above

Cc1ccc(OP(=O)(Oc2ccc(C)cc2)Oc2ccc(C)cc2)cc1 (tested in a mixture with another compound)
active: [8] 13.6 µM | CD40, CD40 (gene 958) [9] 7.66 µM | [11] 20 µM | [12] 16.1 µM | CD40, CD40 (gene 958) [16] 20 µM | [18] 20 µM | [19] 13.2 µM | [20] 14.1 µM
inactive: all other assays above

CC1(C)[C@H](C(=O)O[C@H](C#N)c2cccc(Oc3ccccc3)c2)[C@@H]1C=C(Br)Br
inactive: [1] | [2] | [3] | [4] | [5] | [6] | [7] | [8] | CD40, CD40 (gene 958) [9] | [10] | [11] | [12] | [13] | [14] | [15] | CD40, CD40 (gene 958) [16] | [17] | [18] | [19] | [20]
active: [19] 15.2 µM | [20] 20 µM

COCC(=O)N(c1c(C)cccc1C)N1CCOC1=O
inactive: all assays above

c1ccc(Nc2ccc3ccccc3c2)cc1
active: [1] 31.5 µM | [3] 33.3 µM | [4] 29.3 µM | [5] 36.6 µM | [6] 36.3 µM | [7] 36.9 µM | [8] 28.3 µM | [19] 29.9 µM | [20] 20 µM
inactive: all other assays above
